Screening results as filed in PubChem.
PNC assembly inh – High Content Assay for Compounds that inhibit the Assembly of the Perinucleolar Compartment; PC3M PTB-GFP, PNC prevalence imaging, 16 h; active compounds read low; hit rate 3.1% among 140,000; activity change (PNC), negative = inhibition, % at 10 µM;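 active = readout at or below -70, meaning at least 70% loss of cells showing the perinucleolar compartment, a nuclear body marking cancer cells; inconclusive = readout between -30 and a set limit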;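 also: plate controls were DMSO wells for no effect and camptothecin positive control wells for full effect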
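Read-out is percentage of cells bearing a perinucleolar compartment, from automated 20x imaging of fixed, Hoechst-stained PC3M PTB-GFP cells. Cells were seeded 4 h, then exposed 16 h to compound (23 nl of library stock) in duplicate plates.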
HPGD block – qHTS Assay for Inhibitors of HPGD (15-Hydroxyprostaglandin Dehydrogenase) | Potency, µM, without a hit: at the highest dose activity change, negative = inhibition, hits mostly inhibitors | hit rate 4.3% among 150,000 | purified HPGD, NADH fluorescence kinetic, PGE2 substrate | AID 894, 2007; also: potency is read from the fitted curve at half-maximal effect
Target sequence (P15428 whole entry, looked up): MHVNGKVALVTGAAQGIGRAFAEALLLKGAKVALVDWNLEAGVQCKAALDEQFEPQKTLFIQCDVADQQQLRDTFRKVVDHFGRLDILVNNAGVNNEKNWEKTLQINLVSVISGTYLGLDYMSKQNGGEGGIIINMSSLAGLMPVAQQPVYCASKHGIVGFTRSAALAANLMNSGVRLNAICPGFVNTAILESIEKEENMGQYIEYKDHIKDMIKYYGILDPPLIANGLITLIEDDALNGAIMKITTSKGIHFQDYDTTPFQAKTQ
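NADH formation kinetics: reaction with 30 uM PGE2 and 1 mM NAD+ (final), 20 nM enzyme, Tris-HCl pH 8 with Tween 20, after 15 min compound preincubation at room temperature. Fluorescence change, last versus first of five reads.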
ALDH1A1 block – qHTS Assay for Inhibitors of Aldehyde Dehydrogenase 1 (ALDH1A1) | Purified ALDH1A1, NADH fluorescence, propionaldehyde substrate | Potency, µM (doses to about 75.3 µM), for the others: at the highest dose activity, negative = inhibition, actives largely listed as inhibitors | hit rate 7.3% among 220,000 | AID 1030, 2008;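 also: potency is read from the fitted curve at half-maximal effect; plate controls were no enzyme wells and a reference inhibitor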
* = called active by the depositor; ? = inconclusive; . = no result shown; [ ] = remark or other dose. Sampled rows, rich in hits. Any-hit rate of the full collection: about 11%. Unless noted, calls follow the shape of the dose curve; as a rule, active = well fitted inhibition curve with a large enough effect (not every such curve was filed as active); inconclusive = small, poorly fitted or top-dose-only effect, or another doubt; inactive = no such curve, though single readings can be large or run the other way. Unless noted, % is scaled to controls: 0 for no effect and ±100 for the full control effect.

SMILES	PNC assembly inh	HPGD block	ALDH1A1 block
O=C(c1csc2c1CCCC2)N1CCCCC1	11.9	1.58µM*	0.2%
CN(C)c1ccc(C=C(c2nnnn2-c2ccccc2)c2nnnn2-c2ccccc2)cc1	53.4	-3.2%	?
CC(=O)c1ccc(NC(=O)CCSCCC(=O)Nc2ccc(C(C)=O)cc2)cc1	-4.6	-10.2%	39.8µM*
CC1(C)CC2CC(C)(CN2C(=O)C23CCC(C)(C(=O)O2)C3(C)C)C1 (centres undefined)	-28.6	-2.8%	5.2%
N#Cc1c(SCC(=O)O)nc(-c2ccccc2)c2c1CCCC2	30.4	.	17.8µM*
CC1COC(C)(CC(=O)NN2C(=O)c3ccccc3C2=O)O1 (centres undefined)	.	.	-7.6%
CCC(C)NS(=O)(=O)c1ccc(NS(=O)(=O)c2ccc(F)cc2)cc1 (centres undefined)	?	-3.5%	0.5%
COc1ccc(C(=S)N2CCN(C)CC2)cc1Br	21.6	-0.5%	15.3%
Cn1c(N)c(C(=O)COC(=O)C2CCCCC2)c(=O)n(C)c1=O	11.8	6.8%	?
CSc1nsc(/C=C/Nc2ccc(F)cc2F)c1C#N	.	.	8.91µM*
O=C(N/C(=C\c1ccc(Br)cc1)c1nc2ccccc2[nH]1)c1ccco1	61.6	?	?
O=C(NCc1cccc(Cl)c1)c1cccnc1	2.9	-15.3%	3.0%
CCC1=C2CC[C@H]3C(=O)N(c4ccccc4)C(=O)[C@H]3[C@H]2[C@@]2(C)C(=O)N(Cc3ccccc3)C(=O)N2C1=O	.	-11.5%	20µM*
O=C(CN1CCN(c2ccc(F)cc2)CC1)NCC1CCCO1 (centres undefined)	14.4	-7.1%	-3.5%
O=C(NCc1ccco1)C(c1cccs1)N(C(=O)C1COc2ccccc2O1)c1cccc(O)c1 (centres undefined)	-115.9*	-1.6%	-12.5%
Cc1cccc(C(C)(C)C)c1OCCCCN1CCCC1	17.4	1.2%	?
O=c1c2cnn(-c3ccccc3)c2nc(-c2cccs2)n1-c1ccc(Br)cc1	-22.9	-4.6%	-6.4%
Cc1cccc(NC(=O)c2c(F)c(F)c(F)c(F)c2F)c1	28.4	-11.0%	-11.1%
CCn1cc(-c2n[nH]c(=S)n2-c2ccc(C)cc2Br)c(=O)c2ccc(C)nc21	.	.	1.0%
COc1ccc(OC)c(NS(=O)(=O)c2ccc(N3CCCC3=O)cc2)c1	-83.3*	-12.9%	-13.1%
c1ccc(SCc2nc3ccccc3[nH]2)cc1	11.8	-2.4%	6.2%
CN(C)S(=O)(=O)c1ccc(C(=O)N2CCCC2c2nc3ccccc3s2)cc1 (centres undefined)	?	0.8%	10.6%
O=C(COC(=O)/C=C/c1ccc(OC(F)F)cc1)NCc1cccs1	-14.7	-18.3%	-3.8%
O=C1c2ccccc2C(=O)N1c1cccc(-c2nc3ccccc3o2)c1	-88.7*	-6.5%	4.6%
O=C1CCCC/C1=C/Nc1ccc(S(=O)(=O)Nc2ncccn2)cc1	?	-27.4%	22.4µM*
SMILES	PNC assembly inh	HPGD block	ALDH1A1 block
COc1ccc2[nH]c(C)c(CCN(Cc3cccs3)C(=S)Nc3ccc(F)cc3)c2c1	-27.0	-16.7%	17.8µM*
CN(c1ccc(C(=O)Nc2ccccc2C(F)(F)F)cc1)S(C)(=O)=O	2.0	-14.3%	-11.3%
CC(=O)c1cccc(NS(=O)(=O)c2cc(OCC(N)=O)c(C)cc2Cl)c1	8.3	-7.8%	8.3%
C=Cc1c(C)c2cc3[nH]c(cc4nc(cc5nc(cc1[nH]2)C(C)=C5CCC(=O)O)C(CCC(=O)O)=C4C)c(C)c3C=C	.	-15.3%	4.8%
COc1cc(/C=N/NC(=S)NC2CC3CCC2C3)ccc1O (centres undefined)	.	.	17.8µM*
CCN1C(=Nc2ccc(Cl)cc2)SC/C1=C\C(=O)OC	5.7	-9.4%	8.4%
O=C1C(Cl)=C(NCCN2CCOCC2)C(=O)c2ncccc21	.	-15.6%	13.8%
COc1cccc(C(=O)N2CCCc3ccccc32)c1	-85.0*	-8.3%	-12.5%
Cc1ccc(C(C(=O)NC2CCCC2)N(C(=O)c2csnn2)C2CCCC2)o1 (centres undefined)	?	.	-15.4%
COC(=O)c1ccccc1NC(=O)C1CCCN(S(=O)(=O)c2ccccc2)C1 (centres undefined)	?	-9.6%	-7.0%
Cc1[nH]nc2c1C1(C(=O)Nc3ccc([N+](=O)[O-])cc31)C(C#N)=C(N)O2 (centres undefined)	8.2	-8.3%	8.4%
Cc1ccc(Cl)c(OC(=O)c2nn(C(C)C)c(=O)c3ccccc23)c1	2.5	-21.9%	-1.4%
COc1cccc(Nc2nc(C)cc(C)c2C#N)c1	-100.0*	-21.5%	4.6%
CON(C)C(=O)c1nnc2c(n1)[nH]c1ccccc12	.	.	-5.1%[13.5 µM]
Cc1cccc(-n2c(CNC(=O)c3ccc(S(=O)(=O)N4CCCC4)cc3)n[nH]c2=S)c1	?	-23.0%	?
O=S(Cc1cc(Sc2ccccc2)nc(-c2ccccc2)n1)c1ccccc1 (centres undefined)	13.7	-17.5%	-11.5%
Cc1c(NC(=O)C(C)OC(=O)c2cc(Cl)nc(Cl)c2)c(=O)n(-c2ccccc2)n1C (centres undefined)	-9.6	-6.2%	9.6%
C/C(Cl)=C/Cn1c(SCc2ccc(Cl)cc2)nc2c1c(=O)[nH]c(=O)n2C	-27.4	-4.6%	?
CCCOc1ccc(N2C(=O)CC(NCCc3ccc(S(N)(=O)=O)cc3)C2=O)cc1 (centres undefined)	-1.3	-6.4%	7.94µM*
Cc1ccc(C(=O)OCC(=O)c2c[nH]c3ccccc23)cc1	68.3	-5.9%	8.6%
CC(=O)N1CCN(S(=O)(=O)c2ccc(F)c(Cl)c2)CC1	.	.	8.5%
C/C(=N\NC(=O)CNc1ccc(F)cc1)c1cc2ccccc2o1	.	.	11.2µM*
COc1ccc(OCc2nn3c(Cn4cnc5ccccc54)nnc3s2)cc1	42.8	14.1µM*	22.4µM*
CCc1c(C)c(C#N)c2nc3ccccc3n2c1N(C)C	-10.0	-11.8%	5.9%
CCOCCCNC(=O)COC(=O)/C=C/c1ccc(S(=O)(=O)N2CCc3ccccc32)cc1	.	.	7.94µM*
SMILES	PNC assembly inh	HPGD block	ALDH1A1 block
COC(=O)NCc1ccc2c(c1)OCO2	?	-6.8%	-4.0%
Cc1sccc1C1C(C#N)=C(N)SC(N)=C1C#N	18.6	-15.6%	10µM*
COC(=O)C1C2C=CC3(CN(Cc4cccs4)C(=O)C13)O2 (centres undefined)	-4.8	-8.0%	-9.8%
COc1ccc(-c2coc3cc4oc(=O)cc(-c5ccccc5)c4cc23)cc1F	-110.8*	?	5.0%
Oc1c(C(c2ccccc2)N2CCc3ccccc3C2)sc2ncnn12 (centres undefined)	11.3	31.6µM*	7.08µM*
COc1ccc(OC)c(C2C(C(N)=O)=C(C)Nc3nc(CCCO)nn32)c1 (centres undefined)	?	1.4%	10.0%
CCCN(CC1CC1)c1nc(C)nc(Nc2c(Cl)cc(Cl)cc2Cl)c1Cl	.	-18.8%	-5.6%
Cn1cc(-c2nc3cnc(Oc4cccc(Cl)c4)nc3n(CCC#N)c2=O)c2ccccc21	.	-3.2%	1.8%
O=C(CSc1n[nH]c(=O)n1C1CC1)Nc1cc(Cl)ccc1Oc1ccccc1	-29.4	-10.6%	5.7%
